# In PubChem BioAssay (NCATS):
# “And” between values parts separate entries of the source, which are not always exact repeats. Equal entries are not always repeated. Records with an inconclusive call do not appear. Where a call stands in place of a potency, no number is given. The source made the active and inactive calls. Unless noted, the call rests on the fitted dose curve; in most records, active means well fitted curve in the direction sought with a large enough effect in the repeat runs; inconclusive means weak or mixed curves; inactive means no such curve, though single readings can be large; an effect the other way counts as inactive or inconclusive.
# Experiments:
# [1] = target: Cytochrome P450 3A4 (Homo sapiens) (UniProt P08684); experiment: Cytochrome P450 family 3 subfamily A member 4 (CYP3A4) small molecule antagonists: luciferase qHTS assay (AID 1645841); further: nearly all actives have a fitted effect of over 45% in size; further: potency means the concentration at half of the fitted maximal effect
# Chain of Cytochrome P450 3A4 (Homo sapiens) (P08684 whole entry, looked up): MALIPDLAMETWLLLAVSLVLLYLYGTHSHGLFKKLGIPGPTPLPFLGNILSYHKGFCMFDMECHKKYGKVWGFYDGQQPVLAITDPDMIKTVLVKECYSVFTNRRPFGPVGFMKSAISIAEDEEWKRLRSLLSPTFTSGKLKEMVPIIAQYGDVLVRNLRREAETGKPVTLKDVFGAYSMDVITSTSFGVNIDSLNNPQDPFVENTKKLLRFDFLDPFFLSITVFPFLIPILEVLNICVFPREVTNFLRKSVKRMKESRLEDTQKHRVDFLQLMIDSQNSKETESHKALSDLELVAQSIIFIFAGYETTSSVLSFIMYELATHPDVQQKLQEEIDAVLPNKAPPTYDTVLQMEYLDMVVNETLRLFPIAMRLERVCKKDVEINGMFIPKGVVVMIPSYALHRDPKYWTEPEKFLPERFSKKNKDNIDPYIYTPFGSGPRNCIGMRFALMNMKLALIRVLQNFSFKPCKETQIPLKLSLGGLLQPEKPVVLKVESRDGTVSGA
# Summary of the method: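 P450-Glo CYP3A4 enzyme with proluciferin substrate was preincubated with DMSO-dissolved compounds for 10 min at room temperature. NADPH regeneration solution started a 1 h reaction. Detection reagent stopped it, and luminescence was read after 20 min.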
# [2] = target: Cytochrome P450 2C9 (Homo sapiens) (UniProt P11712); experiment: Cytochrome P450 family 2 subfamily C member 9 (CYP2C9) small molecule antagonists: luciferase biochemical (cell-free) qHTS assay (AID 1645842); further: nearly all actives have a fitted effect of over 55% in size; further: potency means the concentration at half of the fitted maximal effect
# Chain of Cytochrome P450 2C9 (Homo sapiens) (P11712 whole entry, looked up): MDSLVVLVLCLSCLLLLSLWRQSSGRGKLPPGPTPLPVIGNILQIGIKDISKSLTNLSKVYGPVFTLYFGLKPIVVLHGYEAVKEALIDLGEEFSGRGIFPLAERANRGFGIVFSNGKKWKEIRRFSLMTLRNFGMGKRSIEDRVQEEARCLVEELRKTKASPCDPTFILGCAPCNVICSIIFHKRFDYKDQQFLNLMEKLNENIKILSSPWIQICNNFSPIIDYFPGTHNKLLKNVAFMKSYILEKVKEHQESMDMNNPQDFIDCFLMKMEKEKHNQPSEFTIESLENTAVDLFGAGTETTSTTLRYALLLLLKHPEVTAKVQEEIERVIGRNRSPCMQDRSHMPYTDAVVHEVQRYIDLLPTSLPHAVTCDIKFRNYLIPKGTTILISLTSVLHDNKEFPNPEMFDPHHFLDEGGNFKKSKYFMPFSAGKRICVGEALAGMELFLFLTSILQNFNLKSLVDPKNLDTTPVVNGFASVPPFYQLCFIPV
# Summary of the method: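 Luminescence, after 20 min with luciferin detection reagent, reflected CYP2C9 turnover during a 1 h NADPH-driven reaction at 37C. Enzyme-substrate mix contained 0.4% bovine serum albumin and was preincubated with compound 10 min at room temperature.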
# [3] = Primary qHTS for inhibitors of nuclear receptor binding SET domain protein 2 (NSD2) in an isogenic RCH-ACV NSD2 p.E1099K mutant (9B) (AID 1645876; active means well fitted curve in the direction sought with a large enough effect; an effect the other way counts as inactive or inconclusive; further: nearly all actives have a fitted effect of over 70% in size; further: potency means the concentration at half of the fitted maximal effect)
# [4] = Primary qHTS for inhibitors of nuclear receptor binding SET domain protein 2 (NSD2) in an RCH-ACV wild type WT cells (2C) (AID 1645877; active means well fitted curve in the direction sought with a large enough effect; an effect the other way counts as inactive or inconclusive; further: nearly all actives have a fitted effect of over 70% in size; further: potency means the concentration at half of the fitted maximal effect)
# [5] = NCATS anti-infectives library activity on HEK293 viability as a counter-qHTS vs the C. elegans viability qHTS (AID 1745854; active means well fitted curve in the direction sought with a large enough effect; an effect the other way counts as inactive or inconclusive;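 further: HEK293 cells exposed to compounds for 24 hr before the viability read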)
# Summary of the method: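 HEK293 cells (1,500/well) exposed 24 hr at 37C to 1:5 titrations, up to 41.7 uM final; counter-screen to a C. elegans viability qHTS. Viability by CellTiter-Glo luminescence after 10 min at room temperature; digitonin as control.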
structure (smiles),measurement,setting,value
Cc1ccc(C(=O)Nc2ccc(CN3CCN(C)CC3)c(C(F)(F)F)c2)cc1C#Cc1cnc2[nH]ncc2c1,Potency,[1],6.01 µM (active)
same,Potency,[2],4.77 µM (active)
same,Potency,[3],11.5 nM (active) and 26.3 nM (active)
same,Potency,[4],14.5 nM (active) and 41.7 nM (active)
N#Cc1cccc(C(=O)Nc2cc(-c3ccccc3)nn2-c2ccccc2)c1,Potency,[2],2.39 µM (active)
O=C(Nc1ccccc1)N1CCC(Cc2cnc3ccccc3c2)CC1,Potency,[2],12 µM (active)
NS(=O)(=O)c1ccc(N2CCN(CC[C@@H]3OCCc4ccccc43)CC2)cc1,Potency,[1],inactive
same,Potency,[2],inactive
same,Potency,[3],inactive
same,Potency,[4],inactive
CNC(=O)c1ccc2c(c1)CCO[C@H]2CCN1CCN(c2ccc(OC)cc2)CC1,Potency,[1],inactive
same,Potency,[3],inactive
same,Potency,[4],inactive
O=S(=O)(O)Oc1ccc(C(c2ccc(OS(=O)(=O)O)cc2)c2ccccn2)cc1,Potency,[2],inactive
C=CC(=O)N1CCCC(n2nc(-c3ccc(Oc4ccccc4)cc3)c3c(N)ncnc32)C1 (configuration not stated),Potency,[2],3.79 µM (active)
CCCCCCCCCCCCCCCC(=O)OC/C=C(C)/C=C/C=C(C)/C=C/C1=C(C)CCCC1(C)C,Potency,[2],13.5 µM (active)
O=c1[nH]c([C@@H]2CCCN2)nc2c1oc1ccc(Cl)cc12,Potency,[1],inactive
same,Potency,[2],inactive
same,Potency,[3],9.16 µM (active)
same,Potency,[4],4.59 µM (active) and 10.5 µM (active)
same,outcome,[5],inactive
COC(=O)c1ccc2c(c1)nc(NC(=O)c1ccccc1)n2CCCc1ccccc1,Potency,[1],inactive
same,Potency,[2],23.9 µM (active)
same,Potency,[3],inactive
same,Potency,[4],inactive
COc1ccc2c(c1)C(C(=O)N(Cc1ccc(N(C)C)cc1)c1ccc(C(C)C)cc1)CCC2 (configuration not stated),Potency,[2],5.35 µM (active)
C[C@@H]1C[C@H](C)CN(CCC(=O)Nc2ccc(Br)cc2)C1,Potency,[2],inactive
CC1(C)Oc2ncnc(N)c2N=C1c1ccc(C23CCC(CC(=O)O)(CC2)CC3)cc1,Potency,[1],inactive
same,Potency,[2],inactive
same,Potency,[3],inactive
same,Potency,[4],inactive
COc1ccccc1N1CCN(CC[C@@](C)(C(=O)C2CCCCC2)c2ccccc2)CC1,Potency,[1],6.01 µM (active)
same,Potency,[2],8.49 µM (active)
same,Potency,[3],16.3 µM (active)
same,Potency,[4],18.3 µM (active)
Nc1c(CC(=O)O)cccc1C(=O)c1ccccc1,Potency,[2],inactive
Cc1nnc(-c2ccc(-c3ccc(C(=O)Nc4ccc(O)c(N5CCN(C)CC5)c4)cc3)c(C)c2)o1,Potency,[2],inactive
CCNC1(C(N)=O)CCN(c2ncnc3c2nc(-c2ccccc2Cl)n3-c2ccc(Cl)cc2)CC1,Potency,[2],2.13 µM (active)
CCOc1cn(-c2ccc(F)cc2C)nc1C(=O)Nc1ccc(Oc2ccnc3cc(OC)c(OC)cc23)c(F)c1,Potency,[1],inactive
same,Potency,[2],inactive
same,Potency,[3],4.09 µM (active)
same,Potency,[4],4.09 µM (active)
COC(=O)c1sccc1S(=O)(=O)Nc1ccc(Nc2ccccc2)cc1OC,Potency,[2],2.39 µM (active)
O=C(Nc1ccc(Cl)cc1)Nc1cccc(-c2cccc(N3CCCC3)n2)c1,Potency,[2],9.52 µM (active)
O=C(NC1CCC1)c1ccc(C#Cc2cccc(F)c2)nc1,Potency,[1],inactive
same,Potency,[2],inactive
same,Potency,[3],inactive
CCCC(CCC)C(=O)NCc1ccc2c(cnn2-c2ccccc2OC)c1,Potency,[2],1.9 µM (active)
O=C(NCc1ccccc1)c1ccc2c(=O)n(-c3cccc(C(F)(F)F)c3)c(=S)[nH]c2c1,Potency,[1],inactive
same,Potency,[2],10.7 µM (active)
same,Potency,[3],inactive
O=C1Nc2nc(-c3c(O)cccc3OCC3CC3)cc([C@@H]3CCCNC3)c2CO1,Potency,[1],inactive
same,Potency,[3],5.78 µM (active)
same,Potency,[4],5.15 µM (active)
Fc1ccc(CN2CCC(Nc3ccc(C(F)(F)F)nn3)CC2)cc1F,Potency,[1],inactive
same,Potency,[3],inactive
same,Potency,[4],inactive
Cc1ccc(S(=O)(=O)N2CCC[C@H]2c2ccc(F)cc2)cc1,Potency,[2],inactive
O=C(CN1C2=NCCN2c2ccccc21)c1ccc(-c2ccccc2)cc1,Potency,[1],inactive
same,Potency,[3],11.5 µM (active)
same,Potency,[4],6.49 µM (active)
CCOC(=O)CCNc1cc(N2CCc3ccccc3CC2)nc(-c2cccnc2)n1,Potency,[2],8.49 µM (active)
O=C(NCc1ccccc1-c1ccccc1C(=O)NCCc1ccccn1)OCc1ccccc1,Potency,[2],2.68 µM (active)
O=C(NCCCN1CCC2(CC1)OCc1ccccc12)[C@H]1CCCN1Cc1ccccc1,Potency,[2],inactive
O=c1[nH]c2cccc(N3CCN(Cc4ccc(-c5ccccc5)cc4)CC3)c2o1,Potency,[2],5.35 µM (active)
CCc1cnc(N2CCC(c3nc(COc4ccc(-n5cnnn5)cc4)cs3)CC2)nc1,Potency,[2],inactive
O=C(Nc1ccn(Cc2ccc(O)cc2C(F)(F)F)n1)c1c(F)cccc1F,Potency,[2],6.01 µM (active)
